Experimental data taken from PubChem BioAssay.

Assay: NFkB reporter suppression in cystic fibrosis bronchial cells – cell-based, uHTS hits, panel, cytotoxicity readout, dose response (AID 624344)
Conditions: CF bronchial epithelial cells, PAF-induced NFkB reporter inhibition, with PAF, run 1; at 79 µM (top of the series) unless noted

Row | SMILES | inhibition [%]
1 | Cc1cnc(C=O)c2cccc([N+](=O)[O-])c12 | 110
2 | O=C(NNC(=S)Nc1cccc(C(F)(F)F)c1)c1cccc(Cl)c1 | 115
3 | CN1CCN(S(=O)(=O)c2ccc(Sc3nnnn3-c3ccccc3)c([N+](=O)[O-])c2)CC1 | 109
4 | CCOc1ccc(Nc2ncnc3ccc([N+](=O)[O-])cc23)cc1 | 102
5 | COc1cc(CCc2ccccc2)c(C(=O)O)c(O)c1C/C=C(/C)CCC=C(C)C | 104
6 | Cc1ccc(Sc2c(C=O)c3ccccc3n2C)cc1 | 105
7 | COc1ccc(S(=O)(=O)N2c3ccc(F)cc3CCC2C)cc1 (stereo unspecified) | 98.8
8 | Cc1ccc(N(C)C(=O)c2cc(S(=O)(=O)N3CCCCC3)c[nH]2)cc1 | 93.5
9 | COC(=O)c1ccc(-c2ccc(OC)c([C@H]3[C@H]4C=CC[C@@H](C)[C@@H]4C(=O)N3Cc3ccccc3)c2)cc1 | 111
10 | CC1(C)CC(=O)C=C(NC2=CC3OC(c4ccccc4)OCC3OC2=O)C1 (stereo unspecified) | 103
11 | NC(c1csc(NC(=O)Nc2cccc(Cl)c2)n1)c1ccccc1Cl (stereo unspecified) | 96.3
12 | CCOC(=O)N1CCC(NC(=O)c2ccc3c(c2)N=C(C)c2c(C)ccc(C)c2S3)CC1 | 92.2
13 | Cc1ccc(-c2cc(C(=O)N(C)Cc3cnn(C)c3C)c3cc(Br)ccc3n2)cc1 | 109
14 | Cc1ccc(NS(=O)(=O)c2ccc(-c3cnc(C4CC4)o3)cc2)c(C)c1 | 104
15 | CC(=O)Nc1ccc(NC(=O)COC(=O)c2c3c(nc4ccccc24)CCN(Cc2ccccc2)C3)cc1 | 92.5
16 | C[C@]12CCC(O)CC1CCC1C2CC[C@]2(C)C(c3cc(C(F)(F)F)n[nH]3)CCC12 (stereo partly specified) | 121
